For part of these data: Potency and affinity values are given separately.

The record followed here is ChEMBL document CHEMBL3988442, “University of Dundee, Small-Polar-MMV Screening Library” (2021).

Set-up in all cases: scale not given: direction of the effect not stated beside the values
Test [1] addresses Protein translocase subunit SecA (Escherichia coli (strain K12)) (UniProt P10408). Put plainly: Assay to Identify E. coli SecA ATPase Inhibitors. Format: functional. Conditions: 30 µM.
The target of test [2] is T1, Ubiquitin-activating enzyme e1, putative (Leishmania donovani (strain BPK282A1)) (UniProt E9BSI1).
T1 sequence (whole entry): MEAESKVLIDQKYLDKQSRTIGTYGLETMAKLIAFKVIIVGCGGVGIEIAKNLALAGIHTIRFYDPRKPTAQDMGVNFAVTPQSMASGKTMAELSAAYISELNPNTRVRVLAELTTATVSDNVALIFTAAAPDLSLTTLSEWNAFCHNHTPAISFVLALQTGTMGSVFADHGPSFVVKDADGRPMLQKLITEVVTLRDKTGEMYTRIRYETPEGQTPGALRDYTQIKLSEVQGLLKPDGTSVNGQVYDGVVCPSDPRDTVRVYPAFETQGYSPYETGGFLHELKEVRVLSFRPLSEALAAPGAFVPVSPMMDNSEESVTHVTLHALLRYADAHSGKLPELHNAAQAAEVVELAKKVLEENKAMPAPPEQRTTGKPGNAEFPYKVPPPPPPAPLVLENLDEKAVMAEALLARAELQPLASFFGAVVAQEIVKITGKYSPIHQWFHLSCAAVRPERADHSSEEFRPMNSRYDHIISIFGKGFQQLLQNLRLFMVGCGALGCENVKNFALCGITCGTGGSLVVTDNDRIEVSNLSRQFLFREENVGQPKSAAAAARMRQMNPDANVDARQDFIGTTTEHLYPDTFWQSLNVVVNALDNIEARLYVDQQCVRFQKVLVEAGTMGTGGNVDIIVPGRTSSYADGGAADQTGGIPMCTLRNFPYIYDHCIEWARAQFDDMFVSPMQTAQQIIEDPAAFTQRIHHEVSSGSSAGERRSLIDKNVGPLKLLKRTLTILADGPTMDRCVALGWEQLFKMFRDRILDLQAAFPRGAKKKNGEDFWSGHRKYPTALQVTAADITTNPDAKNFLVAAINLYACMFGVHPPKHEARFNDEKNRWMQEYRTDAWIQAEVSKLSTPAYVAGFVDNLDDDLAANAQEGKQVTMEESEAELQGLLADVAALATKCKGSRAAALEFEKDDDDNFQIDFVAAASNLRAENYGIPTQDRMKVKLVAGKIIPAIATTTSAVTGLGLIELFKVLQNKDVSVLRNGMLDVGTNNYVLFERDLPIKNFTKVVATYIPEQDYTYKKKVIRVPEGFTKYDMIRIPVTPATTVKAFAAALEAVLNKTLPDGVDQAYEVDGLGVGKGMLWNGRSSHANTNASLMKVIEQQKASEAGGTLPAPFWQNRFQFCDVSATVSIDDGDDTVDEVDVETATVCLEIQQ
Put plainly: Leishmania donovani Ubiquitin Activating Enzyme (LdE1). Format: functional. Particulars: 30 µM.

Test [3] has as its target AMP-activated protein kinase, AMPK (Homo sapiens) (UniProt P54646+O43741+P54619+Q9UGJ0+Q9Y478+Q13131+Q9UGI9). Put plainly: AMP-dependent Kinase enzyme assay. An in vitro enzyme assay that detects ADP turnover that is directly proportional to AMPK activity. This uses naive AMPK that is activated during the assay with MK-8722. Format: functional. Particulars: 30 µM.
For test [4], the target named is Sialic acid-binding Ig-like lectin 9 (Homo sapiens) (UniProt Q9Y336). The test can be described thus: Hs-Siglec9 ALPHAscreen SOP 20170721. Particulars: 10 µM. Background: Bead proximity is the source of the signal in Alpha formats.
The next test deals with Trypanosoma cruzi. The test can be described thus: Trypanosoma cruzi phosphomannomutase and mannose-1-phosphate guanylyltransferase assay. Format: functional. Conditions: 10 µM.
Test [5] deals with T2, Arginase-2, mitochondrial (Homo sapiens) (UniProt P78540).
T2 sequence (whole entry): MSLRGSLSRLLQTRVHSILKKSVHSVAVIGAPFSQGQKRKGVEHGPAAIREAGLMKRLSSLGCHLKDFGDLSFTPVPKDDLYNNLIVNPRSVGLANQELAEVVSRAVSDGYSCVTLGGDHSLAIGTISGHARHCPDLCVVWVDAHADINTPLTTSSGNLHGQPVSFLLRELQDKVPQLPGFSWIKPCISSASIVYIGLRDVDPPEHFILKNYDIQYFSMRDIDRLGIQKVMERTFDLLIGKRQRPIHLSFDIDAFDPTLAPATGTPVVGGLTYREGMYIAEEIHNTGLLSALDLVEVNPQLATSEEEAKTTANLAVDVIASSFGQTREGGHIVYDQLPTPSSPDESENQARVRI
The test can be described thus: in vitro enzyme assay to detect the production of urea directly proportional to the activity of Arginase II. Further: in the data most compounds retested in dose-response had high values. Type of test: functional. Conditions: 33.3 µM.

For test [6], the target named is T3, Proteasome subunit beta (Trypanosoma cruzi) (UniProt O96673).
T3 sequence (whole entry): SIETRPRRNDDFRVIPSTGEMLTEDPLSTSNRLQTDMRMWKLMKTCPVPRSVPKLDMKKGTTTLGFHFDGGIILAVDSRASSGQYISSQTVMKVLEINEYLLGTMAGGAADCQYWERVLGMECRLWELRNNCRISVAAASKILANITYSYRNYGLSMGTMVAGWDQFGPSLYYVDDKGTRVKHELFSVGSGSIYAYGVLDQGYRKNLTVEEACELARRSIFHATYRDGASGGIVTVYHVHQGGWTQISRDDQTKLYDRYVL
Put plainly: Trypanosoma cruzi proteasome chymotrypsin-like activity (TcProtChymo) assay. Further: in the data most compounds retested in dose-response had high values. Format: functional. Conditions: 9.37 µM.

The species named for a further test is Homo sapiens. The test can be described thus: To identify inhibition of the IFN signalling (Jak-Stat) pathway via expression of an eGFP reporter gene under the control of an IFN-stimulated response element (ISRE) containing MxA promoter. Conditions: 30 µM. Format: functional.
The target of test [7] is T4, Tyrosyl-tRNA synthetase, putative (Trypanosoma cruzi (strain CL Brener)) (UniProt Q4DSP6).
T4 sequence (whole entry): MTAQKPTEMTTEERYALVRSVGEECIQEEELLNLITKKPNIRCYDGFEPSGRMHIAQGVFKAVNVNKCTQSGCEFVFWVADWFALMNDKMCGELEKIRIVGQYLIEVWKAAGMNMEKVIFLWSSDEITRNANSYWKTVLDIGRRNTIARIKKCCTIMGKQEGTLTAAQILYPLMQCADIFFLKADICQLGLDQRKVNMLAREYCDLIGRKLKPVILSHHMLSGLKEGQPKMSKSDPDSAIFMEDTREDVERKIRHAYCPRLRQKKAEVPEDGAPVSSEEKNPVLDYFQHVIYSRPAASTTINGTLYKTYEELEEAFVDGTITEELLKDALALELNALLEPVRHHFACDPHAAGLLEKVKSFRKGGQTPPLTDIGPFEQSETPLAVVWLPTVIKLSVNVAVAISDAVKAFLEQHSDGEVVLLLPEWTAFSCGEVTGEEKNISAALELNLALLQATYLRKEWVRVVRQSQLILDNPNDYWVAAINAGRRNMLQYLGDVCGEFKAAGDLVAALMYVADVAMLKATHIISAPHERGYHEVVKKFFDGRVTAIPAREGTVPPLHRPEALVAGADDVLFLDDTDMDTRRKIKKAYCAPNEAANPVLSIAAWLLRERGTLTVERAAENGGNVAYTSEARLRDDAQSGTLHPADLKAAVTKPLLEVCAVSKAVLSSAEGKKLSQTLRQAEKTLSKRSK
Put plainly: Trypanosoma cruzi tyrosyl tRNA synthetase (TcYRS) _High Tyrosine SOP. Further: in the data most compounds retested in dose-response had high values. Format: functional. Conditions: 30 µM.

In test [8] the target is T4, Tyrosyl-tRNA synthetase, putative (Trypanosoma cruzi (strain CL Brener)). The test can be described thus: Trypanosoma cruzi tyrosyl tRNA synthetase (TcYRS) SOP. Format: functional. Conditions: 30 µM.
Test [9] has as its target Chromo domain-containing protein 1 (Saccharomyces cerevisiae (strain ATCC 204508 / S288c) (Baker's yeast)) (UniProt P32657). Put plainly: ScCHD-1 Enzyme Inhibition Assay. Further: in the data most compounds retested in dose-response had high values. Format: functional. Conditions: 30 µM.

Protein translocase subunit SecA (Escherichia coli (strain K12)), sequence (P10408 whole entry): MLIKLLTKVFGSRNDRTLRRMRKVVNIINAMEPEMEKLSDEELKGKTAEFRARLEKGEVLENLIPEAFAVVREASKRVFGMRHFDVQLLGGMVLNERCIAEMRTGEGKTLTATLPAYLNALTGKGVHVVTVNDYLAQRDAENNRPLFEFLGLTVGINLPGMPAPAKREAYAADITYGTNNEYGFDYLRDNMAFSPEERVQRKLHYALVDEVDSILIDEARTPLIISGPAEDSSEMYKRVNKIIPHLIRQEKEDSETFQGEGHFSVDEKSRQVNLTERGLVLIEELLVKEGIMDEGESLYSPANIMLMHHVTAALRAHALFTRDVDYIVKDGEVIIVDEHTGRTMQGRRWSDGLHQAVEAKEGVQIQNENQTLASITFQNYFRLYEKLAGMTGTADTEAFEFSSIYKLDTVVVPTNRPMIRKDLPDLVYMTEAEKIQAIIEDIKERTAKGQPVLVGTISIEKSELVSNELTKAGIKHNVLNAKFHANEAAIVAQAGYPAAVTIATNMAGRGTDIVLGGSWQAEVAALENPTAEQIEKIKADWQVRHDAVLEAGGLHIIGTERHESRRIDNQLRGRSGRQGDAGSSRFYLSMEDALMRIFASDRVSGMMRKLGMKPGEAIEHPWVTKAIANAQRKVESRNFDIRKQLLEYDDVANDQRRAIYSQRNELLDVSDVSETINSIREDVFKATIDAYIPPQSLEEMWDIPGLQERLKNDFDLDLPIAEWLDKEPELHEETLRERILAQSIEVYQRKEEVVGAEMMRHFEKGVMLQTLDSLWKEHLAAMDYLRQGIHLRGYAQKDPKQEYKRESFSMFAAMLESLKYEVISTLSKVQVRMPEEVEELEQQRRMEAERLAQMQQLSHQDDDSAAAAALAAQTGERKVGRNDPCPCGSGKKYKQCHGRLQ
Chromo domain-containing protein 1 (Saccharomyces cerevisiae (strain ATCC 204508 / S288c) (Baker's yeast)), sequence (P32657 whole entry, the tested form may be a part): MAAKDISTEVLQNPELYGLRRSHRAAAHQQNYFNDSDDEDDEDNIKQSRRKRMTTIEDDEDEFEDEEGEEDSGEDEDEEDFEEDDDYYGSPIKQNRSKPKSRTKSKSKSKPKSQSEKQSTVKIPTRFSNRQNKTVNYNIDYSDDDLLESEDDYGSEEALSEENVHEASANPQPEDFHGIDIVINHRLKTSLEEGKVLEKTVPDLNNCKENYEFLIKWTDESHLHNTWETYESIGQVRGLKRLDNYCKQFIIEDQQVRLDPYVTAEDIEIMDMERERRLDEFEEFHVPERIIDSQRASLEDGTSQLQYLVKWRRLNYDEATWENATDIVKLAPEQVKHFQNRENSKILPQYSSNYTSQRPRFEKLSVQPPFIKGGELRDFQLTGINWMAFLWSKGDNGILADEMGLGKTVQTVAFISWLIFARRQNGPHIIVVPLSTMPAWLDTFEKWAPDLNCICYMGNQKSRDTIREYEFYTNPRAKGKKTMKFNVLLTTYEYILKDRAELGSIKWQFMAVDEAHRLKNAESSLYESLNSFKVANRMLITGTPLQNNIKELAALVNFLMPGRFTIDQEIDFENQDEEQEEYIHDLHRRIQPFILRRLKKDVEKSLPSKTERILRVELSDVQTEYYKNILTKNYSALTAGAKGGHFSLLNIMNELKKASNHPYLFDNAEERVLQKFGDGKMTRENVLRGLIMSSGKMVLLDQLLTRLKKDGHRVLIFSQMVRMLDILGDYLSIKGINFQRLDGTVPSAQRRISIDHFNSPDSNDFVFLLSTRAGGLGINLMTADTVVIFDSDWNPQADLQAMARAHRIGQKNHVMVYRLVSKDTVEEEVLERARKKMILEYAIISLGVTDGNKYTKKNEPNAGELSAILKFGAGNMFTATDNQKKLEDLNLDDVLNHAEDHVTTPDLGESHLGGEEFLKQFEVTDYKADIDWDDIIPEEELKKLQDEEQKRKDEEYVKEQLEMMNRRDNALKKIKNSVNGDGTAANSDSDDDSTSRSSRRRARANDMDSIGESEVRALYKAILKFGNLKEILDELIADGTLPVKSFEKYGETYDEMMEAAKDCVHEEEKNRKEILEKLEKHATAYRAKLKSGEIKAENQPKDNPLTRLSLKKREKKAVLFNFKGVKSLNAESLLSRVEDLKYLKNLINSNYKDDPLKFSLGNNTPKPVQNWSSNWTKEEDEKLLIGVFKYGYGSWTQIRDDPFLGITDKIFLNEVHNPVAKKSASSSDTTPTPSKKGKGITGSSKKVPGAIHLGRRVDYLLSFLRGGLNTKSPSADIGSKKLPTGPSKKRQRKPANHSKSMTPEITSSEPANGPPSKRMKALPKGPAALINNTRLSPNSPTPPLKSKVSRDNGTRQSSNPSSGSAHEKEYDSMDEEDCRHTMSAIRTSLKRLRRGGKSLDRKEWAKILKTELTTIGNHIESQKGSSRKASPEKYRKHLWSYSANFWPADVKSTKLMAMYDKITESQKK
Sialic acid-binding Ig-like lectin 9 (Homo sapiens), sequence (Q9Y336 whole entry): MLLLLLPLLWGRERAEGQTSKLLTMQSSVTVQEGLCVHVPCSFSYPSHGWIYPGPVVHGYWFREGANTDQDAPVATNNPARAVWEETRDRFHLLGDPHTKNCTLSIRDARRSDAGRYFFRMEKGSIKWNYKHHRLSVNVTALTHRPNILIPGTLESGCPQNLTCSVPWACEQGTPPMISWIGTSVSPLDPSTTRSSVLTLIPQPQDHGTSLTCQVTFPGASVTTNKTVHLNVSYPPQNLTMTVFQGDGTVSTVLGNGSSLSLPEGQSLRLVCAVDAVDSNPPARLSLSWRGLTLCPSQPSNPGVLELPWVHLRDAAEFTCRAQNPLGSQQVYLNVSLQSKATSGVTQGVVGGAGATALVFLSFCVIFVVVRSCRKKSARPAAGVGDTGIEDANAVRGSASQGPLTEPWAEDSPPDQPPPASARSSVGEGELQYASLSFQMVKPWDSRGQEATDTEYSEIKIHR

With `CSCc1cccc(S(=O)(=O)N2CCC(C)CC2)c1`, the Percent Effect was -5.58% in test [1]; -4% in test [2]; 7.56% in test [3]; 1.46% in test [4]; -5.5% in the test on Trypanosoma cruzi; -5.11% in [5]. Besides, the Percent Effect in test [6] was 7.39%; in the test filed under Homo sapiens, 27.8%; in test [7], -11.6%; in test [8] it was -10.3%; in test [9], -6.13%.

For the compound `COc1ccc(CN2CCCC(Cn3nc(C)nc3C)C2)cc1F` (centres undefined), the Percent Effect in [1] is -2.67%; in [2], -3.8%; in [3] it was 7.97%; in test [4] it was -1.91%; in the test on Trypanosoma cruzi, 5.64%; in test [5], -1.94%. Besides, the Percent Effect in test [6] is 0%; in the test filed under Homo sapiens it was 5.94%; in test [7], -2.08%; in [8] it was 2.53%; in test [9] it was 4.68%.

Consider `Cn1nc(C2CCCN(Cc3ccsc3)C2)c2nccnc21` (centres undefined), for which the Percent Effect is -0.97% in test [1]; 9.46% in test [2]; 11.9% in [3]; -2.94% in test [4]; -2.37% with Trypanosoma cruzi; -0.696% in [5]. Moreover, the Percent Effect is 4.68% in [6]; 3.34% in the test listed under Homo sapiens; 1.07% in [7]; 6.49% in test [8]; -19.8% in test [9].

Turning to `NC(=O)CN1CCCN(C(=O)c2ccn(-c3cccc(F)c3)n2)CC1`, the Percent Effect in [1] is -1.81%; in test [2], 6.94%; in test [3], -1.98%; in [4] it was -6%; in the test on Trypanosoma cruzi, -3.01%; in [5], 2.21%. Moreover, the Percent Effect in [6] was 10.3%; in the test listed under Homo sapiens it was -17.8%; in [7] it was -1.05%; in test [8], 5.13%; in test [9], -0.989%.

In the case of `Cn1cc(C(=O)N[C@@H]2CN(Cc3cccs3)[C@@H]3CCCO[C@@H]32)cn1`, the Percent Effect in [1] was -4.79%; in test [2] it was 13.3%; in test [3], -3.04%; in [4] it was -0.505%; in the test on Trypanosoma cruzi, 0.579%; in [5], -49.6%. Further, the Percent Effect in test [6] is 9.74%; in the test listed under Homo sapiens, -5.26%; in test [7] it was 1.04%; in [8] it was 12.5%; in test [9], -7.8%.

`O=C(Cn1ccnc1)N1C[C@@H]2CC[C@H](Oc3ccccc3)[C@@H]2C1`: the Percent Effect in test [1] was -4.17%; in test [2], 9.46%; in test [3] it was 7.42%; in test [4], -4.28%; in the test with Trypanosoma cruzi, 2.77%; in test [5] it was -1.16%. Also, the Percent Effect is 16.2% in [6]; 12.3% in the test filed under Homo sapiens; 3.23% in [7]; 11.7% in test [8]; -11.8% in test [9].

Take `Cc1cc(-c2cnn(CCNC(=O)c3cccnc3)c2C2CC2)on1`: the Percent Effect is -4.86% in test [1]; 4.05% in [2]; 7.97% in [3]; 2.6% in [4]; -0.395% in the test on Trypanosoma cruzi; -3.48% in test [5]. In addition, the Percent Effect in [6] is -1.09%; in the test filed under Homo sapiens it was 7.9%; in test [7], 5.38%; in [8] it was 9.09%; in test [9] it was 1.21%.

Turning to `Cn1cc(CN2CCn3c(CNC(=O)c4cccn4C)cnc3C2)cn1`, the Percent Effect in test [1] was 1.54%; in test [2], 10.7%; in [3], -1.53%; in [4], 26.8%; with Trypanosoma cruzi, -0.193%; in test [5], -52.1%. The Percent Effect is 14% in [6]; 0.903% in the test listed under Homo sapiens; 7.29% in test [7]; 22.5% in test [8]; -7.88% in test [9].

For the compound `O=C(c1ncccn1)N1C[C@H]2CCC[C@@]2(COCc2ccncc2)C1`, the Percent Effect is -1.29% in [1]; 23.4% in test [2]; -4.05% in test [3]; -10.3% in test [4]; 4.63% with Trypanosoma cruzi; 4.52% in test [5]. The Percent Effect in test [6] was 13.9%; in the test listed under Homo sapiens, 11.8%; in test [7] it was 3.17%; in test [8], 14.1%; in [9], -11.1%.
